Measured values from PubChem BioAssay (NCI).
This is part of a sample that, as a whole, favours compounds with a hit. Of some 79,000 tested, about 15% had one in any assay. Calls of active or inactive are those of the source. Rule as the data show it: active = growth inhibition above about 70%; inactive = the rest.

Experiments:
[1] = NCI Yeast Anticancer Drug Screen. Data for the rad52 strain (AID 147);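 also: 0% = growth of vehicle-treated control cultures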; details: S. cerevisiae rad52 mutant growth inhibition, active compounds read high
In short: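 Genetically altered yeast (DNA damage repair defect) treated with compound; inhibition calculated relative to vehicle.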

[2] = NCI Yeast Anticancer Drug Screen. Data for the wt1 strain (AID 149);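 also: 0% = growth of vehicle-treated wt1 cultures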; details: S. cerevisiae wt1 strain (SPY 50644) growth inhibition, active compounds read high
In short: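 Compounds are added to wt1 yeast cultures. Growth is then measured. Inhibition is expressed relative to vehicle-treated controls.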

[3] = NCI Yeast Anticancer Drug Screen. Data for the rad50EPP+ strain (AID 151);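 also: 0% = growth of vehicle-treated control cultures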; details: S. cerevisiae rad50 mutant strain, active compounds read high
In short: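 Strain rad50EPP+; compound exposure; % growth inhibition vs vehicle.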

[4] = NCI Yeast Anticancer Drug Screen. Data for the mgt1 strain (AID 153); details: S. cerevisiae mgt1 mutant growth inhibition, active compounds read high
In short: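 Read-out: yeast growth inhibition vs vehicle control. Strain mgt1, drawn from a panel altered in DNA damage repair or cell cycle control.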

[5] = NCI Yeast Anticancer Drug Screen. Data for the rad50 strain (AID 155);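 also: 0% = growth of vehicle-only cultures of the same strain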; details: S. cerevisiae rad50 strain growth inhibition, active compounds read high
In short: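 Inhibition values express reduced yeast growth in compound-treated cultures relative to vehicle-treated controls.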

[6] = NCI Yeast Anticancer Drug Screen. Data for the mec2-1 strain (AID 157); details: S. cerevisiae mec2-1 strain, active compounds read high
In short: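 Cells of the genetically defined mec2-1 yeast strain are incubated with test compound. Inhibition of growth is calculated against vehicle-treated controls.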

[7] = NCI Yeast Anticancer Drug Screen. Data for the rad14 strain (AID 159);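 also: 0% = growth of vehicle-treated control cultures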; details: S. cerevisiae rad14 strain growth inhibition, active compounds read high
In short: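 A mutant yeast strain defective in DNA damage repair is treated with compound; inhibition of its growth is scored against untreated, vehicle-exposed cultures.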

[8] = NCI Yeast Anticancer Drug Screen. Data for the sgs1 mgt1 strain (AID 161);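 also: 0% = growth of cultures given vehicle only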; details: S. cerevisiae sgs1 mgt1 strain, active compounds read high
In short: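 Genetically altered yeast, compound exposure, growth inhibition relative to vehicle.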

[9] = NCI Yeast Anticancer Drug Screen. Data for the CLN2oe strain (AID 163);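 also: 0% = growth of vehicle-only control cultures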; details: S. cerevisiae CLN2oe strain, active compounds read high
In short: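 Strain altered in cell-cycle control, incubated with compound; growth compared to solvent-treated controls.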

[10] = NCI Yeast Anticancer Drug Screen. Data for the cln2 rad14 strain (AID 165);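 also: 0% = growth equal to vehicle treated cultures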; details: S. cerevisiae cln2 rad14 strain, active compounds read high
In short: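 The screen exposed genetically defined yeast (cln2 rad14) to test compounds and scored growth inhibition relative to vehicle-treated controls.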

[11] = NCI Yeast Anticancer Drug Screen. Data for the bub3 strain (AID 167); details: S. cerevisiae bub3 mutant strain, active compounds read high
In short: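 Steps: expose the mutant yeast strain to compound; grow alongside vehicle-treated cultures; measure growth; express inhibition against the vehicle cultures.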

[12] = NCI Yeast Anticancer Drug Screen. Data for the wt2 strain (AID 169);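 also: 0% = growth of vehicle-treated yeast cultures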; details: S. cerevisiae wt2 strain growth inhibition, active compounds read high
In short: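 Steps: yeast strain treated with compound; growth recorded; inhibition calculated relative to cultures given vehicle alone.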

[13] = NCI Yeast Anticancer Drug Screen. Data for the mlh1 strain (AID 171);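 also: 0% = growth of vehicle-treated control cultures of the same strain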; details: S. cerevisiae mlh1 strain growth inhibition, active compounds read high
In short: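 Yeast screen: mutant strain plus compound, growth scored against vehicle control wells.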

[14] = NCI Yeast Anticancer Drug Screen. Data for the sgs1 strain (AID 173);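 also: 0% = growth of vehicle-only control cultures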; details: S. cerevisiae sgs1 mutant, active compounds read high
In short: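 Inhibition of yeast growth served as the measure. The mutant strain was treated with each compound, and growth was normalised to cultures receiving vehicle alone.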

[15] = NCI Yeast Anticancer Drug Screen. Data for the mlh1 rad18 strain (AID 175); details: S. cerevisiae mlh1 rad18 strain growth inhibition, active compounds read high
In short: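 Compound-treated yeast growth, normalised to vehicle controls. Strain bears defined DNA repair mutations.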

[16] = NCI Yeast Anticancer Drug Screen. Data for the rad18 strain (AID 177); details: S. cerevisiae rad18 mutant growth inhibition, active compounds read high
In short: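 Inhibition values reflect reduced yeast growth compared with vehicle-treated controls, using a strain engineered with a DNA damage repair defect.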

[17] = at 5.0 µM (retest, dose inferred, filed as 0.5)
[18] = at 50.0 µM (retest, dose inferred, filed as 5.0)

Measured: growth inhibition

Cc1nc(Nc2ccccc2[N+](=O)[O-])sc1C(=O)CC(=O)C(=O)Nc1c(C(C)C)cccc1C(C)C
inactive: [1]; at 1.2 µM -2% | [1]; at 3.7 µM -2% | [1]; at 11.0 µM -1% | [1]; at 33.0 µM -5% | [1]; at 100.0 µM 1% | [2]; at 1.2 µM 2% | [2]; at 3.7 µM 4% | [2]; at 11.0 µM 3% | [2]; at 33.0 µM 5% | [2]; at 100.0 µM 4% | [3]; at 1.2 µM 5% | [3]; at 3.7 µM 17% | [3]; at 11.0 µM 37% | [3]; at 33.0 µM 50% | [3]; at 100.0 µM 59% | [4]; at 1.2 µM -1% | [4]; at 3.7 µM 0% | [4]; at 11.0 µM 0% | [4]; at 33.0 µM -11% | [4]; at 100.0 µM -1% | [5]; at 1.2 µM -5% | [5]; at 3.7 µM -16% | [5]; [17] 10% | [5]; at 11.0 µM -17% | [5]; at 33.0 µM 2% | [5]; [18] 1% | [5]; at 50.0 µM -1.6% | [5]; at 100.0 µM 3% | [6]; at 1.2 µM 2% | [6]; at 3.7 µM 4% | [6]; [17] 3% | [6]; at 11.0 µM 3% | [6]; at 33.0 µM 6% | [6]; [18] 8% | [6]; at 50.0 µM 17.9% | [6]; at 100.0 µM 6% | [7]; at 1.2 µM 0% | [7]; at 3.7 µM -2% | [7]; at 11.0 µM 1% | [7]; at 33.0 µM 0% | [7]; at 100.0 µM 3% | [8]; [17] 7% | [8]; [18] 11% | [8]; at 50.0 µM 34% | [9]; at 1.2 µM 3% | [9]; at 3.7 µM 1% | [9]; at 11.0 µM 4% | [9]; at 33.0 µM 11% | [9]; at 100.0 µM 12% | [10]; [17] 35% | [10]; [18] 12% | [10]; at 50.0 µM 47.1% | [11]; at 1.2 µM 3% | [11]; at 3.7 µM 5% | [11]; [17] -3% | [11]; at 11.0 µM 7% | [11]; at 33.0 µM 12% | [11]; [18] 33% | [11]; at 50.0 µM 41.2% | [11]; at 100.0 µM 12% | [12]; at 1.2 µM -1% | [12]; at 3.7 µM 0% | [12]; at 11.0 µM 0% | [12]; at 33.0 µM 2% | [12]; at 100.0 µM 0% | [13]; at 1.2 µM 2% | [13]; at 3.7 µM 3% | [13]; at 11.0 µM 5% | [13]; at 33.0 µM 5% | [13]; at 100.0 µM 5% | [14]; at 1.2 µM 2% | [14]; at 3.7 µM 4% | [14]; at 11.0 µM 2% | [14]; at 33.0 µM 7% | [14]; at 100.0 µM 6% | [15]; [17] 4% | [15]; [18] 14% | [15]; at 50.0 µM -5.1% | [16]; at 1.2 µM -3% | [16]; at 3.7 µM 1% | [16]; at 11.0 µM 1% | [16]; at 33.0 µM 0% | [16]; at 100.0 µM -3%

C[Si](C)(C)/C=C/CCNC(C#N)c1ccccc1 (stereo unspecified)
active: [1]; at 100.0 µM 93% | [2]; at 100.0 µM 95% | [3]; at 100.0 µM 74% | [4]; at 100.0 µM 94% | [5]; [17] 98% | [5]; [18] 99% | [5]; at 50.0 µM 89.7% | [5]; at 100.0 µM 92% | [6]; [17] 98% | [6]; [18] 99% | [6]; at 50.0 µM 91.8% | [6]; at 100.0 µM 95% | [7]; at 100.0 µM 94% | [8]; [18] 97% | [8]; at 50.0 µM 92.7% | [9]; at 100.0 µM 93% | [10]; [18] 97% | [10]; at 50.0 µM 90.2% | [11]; [18] 95% | [11]; at 50.0 µM 90.1% | [11]; at 100.0 µM 93% | [12]; at 100.0 µM 95% | [13]; at 100.0 µM 95% | [14]; at 100.0 µM 94% | [15]; [17] 99% | [15]; [18] 99% | [15]; at 50.0 µM 90.3% | [16]; at 100.0 µM 92%
inactive: [1]; at 1.2 µM -10% | [1]; at 3.7 µM -9% | [1]; at 11.0 µM 48% | [1]; at 33.0 µM 32% | [2]; at 1.2 µM 3% | [2]; at 3.7 µM -2% | [2]; at 11.0 µM 41% | [2]; at 33.0 µM 35% | [3]; at 1.2 µM -28% | [3]; at 3.7 µM -44% | [3]; at 11.0 µM -17% | [3]; at 33.0 µM -30% | [4]; at 1.2 µM -14% | [4]; at 3.7 µM -25% | [4]; at 11.0 µM 38% | [4]; at 33.0 µM 22% | [5]; at 1.2 µM -14% | [5]; at 3.7 µM -28% | [5]; at 11.0 µM 47% | [5]; at 33.0 µM 10% | [6]; at 1.2 µM -21% | [6]; at 3.7 µM -23% | [6]; at 11.0 µM 43% | [6]; at 33.0 µM 23% | [7]; at 1.2 µM -6% | [7]; at 3.7 µM 3% | [7]; at 11.0 µM 37% | [7]; at 33.0 µM 52% | [8]; [17] -12% | [9]; at 1.2 µM 3% | [9]; at 3.7 µM 10% | [9]; at 11.0 µM 52% | [9]; at 33.0 µM 42% | [10]; [17] 32% | [11]; at 1.2 µM -8% | [11]; at 3.7 µM 7% | [11]; [17] 12% | [11]; at 11.0 µM 38% | [11]; at 33.0 µM 43% | [12]; at 1.2 µM -9% | [12]; at 3.7 µM -19% | [12]; at 11.0 µM 39% | [12]; at 33.0 µM 36% | [13]; at 1.2 µM -16% | [13]; at 3.7 µM -5% | [13]; at 11.0 µM 49% | [13]; at 33.0 µM 33% | [14]; at 1.2 µM -19% | [14]; at 3.7 µM -15% | [14]; at 11.0 µM 42% | [14]; at 33.0 µM 31% | [16]; at 1.2 µM -33% | [16]; at 3.7 µM -42% | [16]; at 11.0 µM 27% | [16]; at 33.0 µM 23%
